The source of these data is PubChem BioAssay.

Experiment [1] can be described thus: E. coli DRC41 culture turbidity changes, primary screen, E. coli filamentation inducer project, strain DRC41, OD650, 48 h (AID 1152).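 Note: E. coli MC1000 strain DRC41 lacking acrAB efflux pump and sulA.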 As to conditions: E. coli DRC41 (acrAB sulA), higher = more signal, called active from +8 up or from −8 down.
Experiment [2] can be described thus: small-molecule binders of probe aLefty1, primary screen, biochemical, small-molecule microarray, 635/667 nm fluorescence (AID 1153).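 Note: score merges spot fluorescence with signal-to-noise ratio from the scanned slide images.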 As to conditions: higher = more signal.
Experiment [3] in a line: PSAC antagonists in infected red cells, primary screen, cell-based, P. falciparum Indochina, OD700, 1 h (AID 1154). As to conditions: P. falciparum Indochina infected RBC osmotic lysis, higher = more signal, called active from +8 up or from −8 down.
Experiment [4] is described as follows: PSAC antagonists in infected red cells, primary screen, cell-based, P. falciparum Indochina, OD700, 2 h (AID 1155).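 Note: lysis reports solute entry through the parasite surface anion channel PSAC; channel blockers reduce lysis of infected cells.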 To be noted: P. falciparum Indochina infected erythrocytes, osmotic lysis OD700; higher = more signal, called active from +8 up or from −8 down.
Experiment [5] in a line: osmotic lysis modulators in infected erythrocytes, primary screen, PSAC antagonist project, cell-based, P. falciparum Indochina, OD700, 3 h (AID 1156). As to conditions: higher = more signal, called active from +8 up or from −8 down.
Experiment [6] in a line: PSAC antagonists in infected red cells, primary screen, cell-based, P. falciparum Indochina, OD700, 18 h (AID 1157). As to conditions: P. falciparum Indochina infected erythrocytes, osmotic lysis OD700, 18 h; higher = more signal, called active from +8 up or from −8 down.
Experiment [7] is described as follows: modulators of S6 phosphorylation in cells, primary screen, cell-based, A549, cytoblot, luminescence, serum-stimulated (AID 1158).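 Note: serum-stimulated A549 lung adenocarcinoma cells; signal is phosphorylated S6 detected by cytoblot immunostaining with HRP secondary.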 As to conditions: A549 phospho-S6 cytoblot, 5 h, higher = more signal.
Experiment [8] has as its target NADPH oxidase 2 (Homo sapiens) (UniProt P04839). Briefly: NOX2-dependent H2O2 signal modulators, primary screen, NOX inhibitor project, cell-based, HEK293-NOX2, PMA-stimulated, Amplex Red fluorescence (AID 1159). Note: test concentration not given here. As to conditions: 45 min, higher = more signal, called active from +8 up or from −8 down.
For experiment [9], the target named is NADPH oxidase 4 (Homo sapiens) (UniProt Q9NPH5). Briefly: NOX4-dependent H2O2 signal modulators, primary screen, NOX inhibitor project, cell-based, HEK293-NOX4, tetracycline-induced, Amplex Red fluorescence (AID 1160). To be noted: 45 min, higher = more signal, called active from +8 up or from −8 down.
The target of experiment [10] is NADPH oxidase 5 (Homo sapiens) (UniProt Q96PH1). As to the kind of experiment: NOX5-dependent H2O2 signal modulators, primary screen, NOX inhibitor project, cell-based, HEK293-NOX5, Amplex Red fluorescence (AID 1161). To be noted: HEK293-NOX5, ionomycin, 45 min, higher = more signal.

Activity calls are given as the source filed them.

NADPH oxidase 5 (Homo sapiens), sequence (Q96PH1 whole entry, looked up): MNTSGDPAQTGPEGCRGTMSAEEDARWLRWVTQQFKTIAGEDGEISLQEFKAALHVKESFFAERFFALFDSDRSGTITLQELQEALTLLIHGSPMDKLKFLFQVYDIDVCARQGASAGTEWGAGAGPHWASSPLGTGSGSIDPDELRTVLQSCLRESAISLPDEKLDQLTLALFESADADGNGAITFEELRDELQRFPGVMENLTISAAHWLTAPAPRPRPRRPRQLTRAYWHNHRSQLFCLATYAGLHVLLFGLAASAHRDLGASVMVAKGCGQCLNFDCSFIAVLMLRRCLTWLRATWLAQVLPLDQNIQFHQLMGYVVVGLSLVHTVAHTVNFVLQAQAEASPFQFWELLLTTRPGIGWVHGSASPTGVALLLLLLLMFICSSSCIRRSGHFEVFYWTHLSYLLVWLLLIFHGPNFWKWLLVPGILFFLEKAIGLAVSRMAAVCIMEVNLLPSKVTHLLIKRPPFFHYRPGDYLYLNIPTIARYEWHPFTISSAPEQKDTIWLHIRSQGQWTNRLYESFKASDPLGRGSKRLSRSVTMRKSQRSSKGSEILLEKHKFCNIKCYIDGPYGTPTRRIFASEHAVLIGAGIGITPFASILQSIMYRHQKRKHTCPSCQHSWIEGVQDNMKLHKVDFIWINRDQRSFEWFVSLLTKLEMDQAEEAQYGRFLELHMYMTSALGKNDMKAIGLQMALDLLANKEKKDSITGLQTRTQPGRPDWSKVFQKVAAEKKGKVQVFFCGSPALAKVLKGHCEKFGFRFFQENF
NADPH oxidase 4 (Homo sapiens), sequence (Q9NPH5 whole entry, looked up): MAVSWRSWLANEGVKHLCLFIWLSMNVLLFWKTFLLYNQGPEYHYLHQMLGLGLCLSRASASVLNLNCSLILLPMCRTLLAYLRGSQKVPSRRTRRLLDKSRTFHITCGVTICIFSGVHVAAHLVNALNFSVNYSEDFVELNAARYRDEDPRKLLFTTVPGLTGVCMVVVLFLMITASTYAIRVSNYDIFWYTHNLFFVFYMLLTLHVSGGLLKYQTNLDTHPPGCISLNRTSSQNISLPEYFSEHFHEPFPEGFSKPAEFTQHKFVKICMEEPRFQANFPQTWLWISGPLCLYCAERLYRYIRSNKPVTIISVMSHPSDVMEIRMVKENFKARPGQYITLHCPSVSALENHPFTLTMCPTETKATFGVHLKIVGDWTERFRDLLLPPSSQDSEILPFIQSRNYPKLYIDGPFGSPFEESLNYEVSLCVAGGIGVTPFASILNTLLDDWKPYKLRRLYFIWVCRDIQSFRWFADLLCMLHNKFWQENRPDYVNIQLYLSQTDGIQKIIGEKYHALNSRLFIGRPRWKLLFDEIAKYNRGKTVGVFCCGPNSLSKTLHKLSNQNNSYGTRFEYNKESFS
NADPH oxidase 2 (Homo sapiens), sequence (P04839 whole entry, looked up): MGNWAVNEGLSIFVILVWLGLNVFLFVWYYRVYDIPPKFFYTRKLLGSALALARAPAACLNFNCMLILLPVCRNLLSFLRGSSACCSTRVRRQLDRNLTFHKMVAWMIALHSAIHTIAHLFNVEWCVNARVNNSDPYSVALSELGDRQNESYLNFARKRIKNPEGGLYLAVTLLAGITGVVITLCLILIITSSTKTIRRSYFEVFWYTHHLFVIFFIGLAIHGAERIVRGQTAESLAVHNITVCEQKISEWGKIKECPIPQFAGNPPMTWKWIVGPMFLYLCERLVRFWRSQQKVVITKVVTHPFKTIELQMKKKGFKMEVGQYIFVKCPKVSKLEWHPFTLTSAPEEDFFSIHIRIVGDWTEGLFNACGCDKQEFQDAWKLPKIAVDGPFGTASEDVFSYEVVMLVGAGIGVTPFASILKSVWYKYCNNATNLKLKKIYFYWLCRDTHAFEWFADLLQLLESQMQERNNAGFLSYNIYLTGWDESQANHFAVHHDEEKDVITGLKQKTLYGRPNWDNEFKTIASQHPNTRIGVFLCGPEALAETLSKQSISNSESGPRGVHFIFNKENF

For the molecule `O=[N+]([O-])c1ccc(C[n+]2ccc(-c3ccc(CO)cc3)cc2)o1`, the z-score in experiment [1] is -1.32 (inactive); in experiment [3], 1.34 (inactive); in experiment [4], 0.199 (inactive); in [5], 0.495 (inactive); in experiment [6] it was -0.139 (inactive); in experiment [7], -0.103. The z-score in experiment [8] was 0.0654 (inactive); in [9], -0.765 (inactive); in experiment [10], -3.73. Further, the composite z-score in [2] is -0.0764.
As for `CC(C)(C)OC(=O)CC[C@@]1(C(=O)N2CCCCC2)N=C(c2ccc(OCCCO)cc2)O[C@@H]1c1ccccc1CN=[N+]=[N-]`, the z-score in [1] was 0.502 (inactive); in [3] it was 29.6 (active); in experiment [4] it was 25 (active); in experiment [5], 1.03 (inactive); in experiment [6], 4.6 (inactive); in [7], -0.243. Moreover, the z-score is -0.601 (inactive) in experiment [8], 1.13 (inactive) in experiment [9] and 1.22 in experiment [10]. Also, in [2], the composite z-score was 0.549.
Regarding `COCCOC(=O)N1C(=O)[C@@]2(c3cc(C#CCCO)ccc31)[C@H](c1ccc(OCCO)cc1)N1[C@H](c3ccccc3)[C@H](c3ccccc3)OC(=O)[C@H]1[C@@H]2C(=O)N1CCc2cc(OC)c(OC)cc2C1`, the z-score in experiment [1] was 0.526 (inactive); in experiment [3], 3.2 (inactive); in experiment [4], 1.67 (inactive); in experiment [5] it was 0.226 (inactive); in experiment [6], 1.1 (inactive); in [7] it was -0.354. The z-score in experiment [8] is 0.898 (inactive); in experiment [9], 1.01 (inactive); in experiment [10] it was 1.23. In [2], this molecule came in with a composite z-score of 0.777.
Regarding `COc1ccc([Si](C)(C)[C@@H]2[C@@H](CC(=O)N(CCO)Cc3ccccc3)O[C@]3(C(=O)N(C)c4c(Br)cc(C)cc43)[C@H]2C)cc1`, the z-score in experiment [1] is -1.98 (inactive); in experiment [3], 26.6 (active); in [4], 14.2 (active); in [5], 0.233 (inactive); in experiment [6], 2.09 (inactive); in experiment [7], 0.336. Besides, the figures for the z-score in experiment [8], in experiment [9] and in experiment [10] were -1.91 (inactive), -0.00605 (inactive) and -1.28, respectively. Further, the composite z-score in [2] was -0.103.
Take `[N-]=[N+]=NCc1ccccc1[C@H]1OC(c2ccc(OCCCO)cc2)=N[C@@]1(Cc1ccccc1)C(N)=O`: the z-score in experiment [1] is 0.0183 (inactive); in experiment [3] it was 25.2 (active); in experiment [4] it was 15.2 (active); in experiment [5], 1.79 (inactive); in experiment [6] it was 2.75 (inactive); in [7] it was 0.534. Also, the z-score is -0.17 (inactive) in [8], 1.21 (inactive) in [9] and 1.2 in [10]. Moreover, in experiment [2], the composite z-score amounted to 0.174.
Regarding `C[N+](C)(C)CCCC[C@@H]1NC(=O)[C@@H]2C[C@H](C(=O)O)[C@H](c3cccc(OCCO)c3)N2C1=O`, the z-score in experiment [1] is 1.03 (inactive); in experiment [3], 2.2 (inactive); in experiment [4], 0.157 (inactive); in experiment [5] it was -1.84 (inactive); in experiment [6], 0.276 (inactive); in experiment [7] it was 1.44. Further, the z-score in [8] is 1.83 (inactive); in experiment [9], 0.877 (inactive); in experiment [10], 1.01. Moreover, in [2], the composite z-score was -0.286.
Take `CN(C)CCCCCCNC(=O)[C@@H]1C[C@@H]2C(=O)NCC(=O)N2[C@@H]1c1ccc(O)cc1`: the z-score is -0.407 (inactive) in [1]; 0.755 (inactive) in [3]; -0.296 (inactive) in [4]; 0.794 (inactive) in [5]; -0.114 (inactive) in experiment [6]; -0.341 in experiment [7]. The z-score in experiment [8] was -0.289 (inactive); in [9] it was 0.12 (inactive); in [10], 0.524. In [2], this molecule gave a composite z-score of 0.298.
Consider `CCN(CC)c1ccc(N2CC=CC34O[C@@H]5/C=C\CCCOC(=O)C5[C@H]3C(=O)N(CCCCCO)[C@@H]4C2=O)cc1` (stereo not given in full), for which the z-score in experiment [1] was -1.06 (inactive); in experiment [3], 1.03 (inactive); in experiment [4] it was 0.0039 (inactive); in [5], -0.656 (inactive); in experiment [6], -0.28 (inactive); in experiment [7], -0.486. Further, the z-score was 0.516 (inactive) in experiment [8], -0.21 (inactive) in experiment [9] and 1.41 in experiment [10]. In experiment [2], the composite z-score was -0.0479.
With `O=C1O[C@@H](c2ccccc2)[C@@H](c2ccccc2)N2[C@@H](c3ccc(O)cc3)[C@]3(C(=O)Nc4ccc(C#CC5=CCCCC5)cc43)[C@@H](C(=O)Nc3nc4ccccc4s3)[C@H]12`, the z-score is 0.542 (inactive) in experiment [1]; 0.0488 (inactive) in experiment [3]; 1.36 (inactive) in [4]; 2.66 (inactive) in experiment [5]; 1.6 (inactive) in experiment [6]; -0.227 in experiment [7]. Moreover, the values for the z-score in experiment [8], in experiment [9] and in experiment [10] were 1.35 (inactive), 0.617 (inactive) and -0.146, respectively. The molecule further registered a composite z-score in experiment [2] of 1.53.
With `O=C(C=C(CC(O)c1cccc(Cl)c1)OCCF)OCCF` (stereo not given), the z-score in experiment [1] is 0.597 (inactive); in experiment [3] it was 1.35 (inactive); in experiment [4] it was -0.385 (inactive); in experiment [5], -0.0116 (inactive); in experiment [6], -1.67 (inactive); in [7], 0.785. Besides, the z-score in experiment [8] was 0.176 (inactive); in [9] it was -0.15 (inactive); in experiment [10], 0.305. Also, the composite z-score in [2] is -0.0694.
As to `COC(=O)[C@@]1(Cc2ccccc2)[C@H]2c3cc(C(=O)N4CCCC4)n(Cc4ccc(OC(F)(F)F)cc4)c3C[C@H]2CN1C(=O)c1ccccc1`, the z-score in experiment [1] is -2.11 (inactive); in experiment [3], 3.6 (inactive); in experiment [4], 1.2 (inactive); in [5], 1.01 (inactive); in experiment [6] it was 1.35 (inactive); in [7], -0.366. Also, the z-score in experiment [8] is 0.828 (inactive); in experiment [9], 1.34 (inactive); in experiment [10], 0.914. In experiment [2], this molecule had a composite z-score of 0.592.
For the molecule `C=CCNC(=O)[C@H]1[C@@H]2C(=O)O[C@@H](c3ccccc3)[C@@H](c3ccccc3)N2[C@@H](c2ccc(O)cc2)[C@]12C(=O)N(C(=O)OCCOC)c1ccc(C#CC3(O)CCCCCC3)cc12`, the z-score in experiment [1] was 1.91 (inactive); in [3], 0.842 (inactive); in experiment [4] it was 0.788 (inactive); in experiment [5], 0.0365 (inactive); in experiment [6], 0.222 (inactive); in experiment [7] it was 0.281. Further, the z-score in [8] is 1.37 (inactive); in experiment [9], 0.903 (inactive); in experiment [10], 1.89. Moreover, in [2], the composite z-score is 0.0313.
